Measured values taken from PubChem BioAssay (NCI).
Where “and” joins values, the source holds several entries; their conditions need not be identical. Identical values can stand only once. The panel holds about 83,000 compounds, 20% with a hit somewhere; the sample as a whole holds those more often.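 Results are percent growth after 48 hours of single-concentration exposure. 100 means growth as in untreated cells, lower positive values show inhibition; negative values down to -100 show cell death.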 Unmarked numbers belong to inactive results. Calls of active or inactive are those of the source. Rule for the calls: active = growth percent below 10; inactive = the rest.

How the values were obtained:
Test in all cases: NCI-60 one-dose screen, 48 h (100 = growth as untreated, 0 = no growth, -100 = all killed)
Settings in all cases: 10 µM unless noted
[1] = tested on: NCI-H23 lung
[2] = tested on: NCI-H226 lung
[3] = tested on: NCI-H322M lung
[4] = tested on: HOP-62 NSCLC
[5] = tested on: NCI-H460 lung
[6] = tested on: HOP-92 NSCLC
[7] = tested on: NCI-H522 lung
[8] = tested on: A549/ATCC NSCLC
[9] = tested on: 786-0 renal
[10] = tested on: COLO 205 colon

Row | SMILES | growth [1] | growth [2] | growth [3] | growth [4] | growth [5] | growth [6] | growth [7] | growth [8] | growth [9] | growth [10]
1 | CC12CCC(C(=O)CC1=O)C2(C)C (configuration not stated) | 108% and 97.9% | 95.8% | 112% and 97.3% | 110% | 104% and 114% | 102% and 94.9% | 103% and 153% | 101% and 103% | 104% and 96.6% | 114% and 110%
2 | COc1c(O)c(O)cc2c3c(oc12)CC(c1ccc2c(c1)OCO2)CC3=O (configuration not stated) | 69.4% | 80% | 73.2% | 71.4% | 25% | 71.7% | 54.2% | 60.7% | 52.1% | 119%
3 | ON=C1CCCCCCCC1 | 99.6% and 98% | 105% | 96.4% | 104% | 114% and 110% | 105% and 102% | 94.1% and 92.8% | 103% and 110% | 116% and 95.6% | 102% and 112%
4 | COc1ccc(-c2nn3c(-c4cc(F)c(Cl)cc4Cl)nnc3s2)cc1 | 54.1% | 80% | 79.2% | 30.6% | 32.5% | 37.6% | 23.1% | 51.1% | 46.2% | 62.9%
5 | Brc1ccc(/C=C(/C2=NCCN2)n2ccc3ccccc32)cc1 | 87% | 62.1% | 75.7% | 68.3% | 76.4% | 34.3% | 62.7% | 77.9% | 81.6% | 64.8%
6 | N=C(N)c1ccc(-c2ccc(-c3ccc(Cl)c(Cl)c3)s2)cc1 | 63.1% | 98.9% | -3.21% (active) | 40.8% | -58.7% (active) | 74.4% | -38.4% (active) | -51.9% (active) | -3.47% (active) | -17.9% (active)
7 | CCCCCCCCn1ccc2cc(NC(=O)CN3CCN(c4nc(C)cc(N5CCCCC5)n4)CC3)ccc21 | 86% | 86.1% | 101% | 100% | 93.7% | 102% | 76.7% | 83.4% | 88.4% | 84.7%
8 | CC/C=C\C/C=C\C[C@H](O)C/C=C1/C(=O)C=C[C@@H]1C/C=C\CCCC(=O)OC | -19.9% (active) | -48.3% (active) | 10.6% | -30.3% (active) | -40% (active) | -23% (active) | -52.3% (active) | -23.7% (active) | -60.6% (active) | -69.4% (active)
9 | CCCCC1COc2cccc3c2N1C=C/C3=C\C(=O)N(C)c1cccc(Cl)c1 (configuration not stated) | 97.5% | 100% | 110% | 109% | 105% | 92% | 90.1% | 99.5% | 99.8% | 100%
10 | Cc1nc(-n2[nH]c(=O)ccc2=O)sc1N=Nc1ccccc1 | 103% | 85.3% | 97.3% | 94.3% | 102% | 96.6% | 103% | 104% | 94.4% | 112%
11 | O=C1/C(=C/c2cn(-c3ccccc3)nc2-c2ccccc2)SC(=S)N1c1ccc(Cl)cc1 | 87.5% | 71.2% | 64.8% | 52.7% | 47.5% | 43.3% | 83.7% | 68.8% | 85.5% | 111%
12 | CSc1nnc(-c2cc3c([nH]c4ccccc43)c(-c3cccc(O)c3)n2)n1-c1ccc(C)cc1 | 70.9% | 57.6% | 70.3% | 44.9% | 11.4% | 21.3% | -2.1% (active) | 29.4% | 37.8% | 76.5%
13 | c1ccc(Cc2cccc[n+]2C(c2ccccc2)c2ccccc2)cc1 | 38.2% | 74.7% | 77.9% | 72% | 66.3% | 32.5% | 10.2% | 58.5% | 85.6% | 24.4%
14 | COc1cc(OC)cc(-c2ccc(-c3ccc(C(=N)N)cn3)s2)c1 | 94.6% | 70% | 89.2% | 86% | 4.75% (active) | 86.6% | 78.7% | 63.2% | 74.3% | 49.4%
15 | O=C(CCl)n1nnnc1Cc1ccccc1 | 102% | 104% | 102% | 90.2% | 108% | 102% | 90.8% | 92.2% | 95% | 111%
16 | COc1ccc2nc3cc(Cl)ccc3c(NCCCNCCC(C)O)c2c1 (configuration not stated) | -48.8% (active) | -3.4% (active) | -24.8% (active) | -8.19% (active) | -53.5% (active) | -23.7% (active) | -34.3% (active) | -17.6% (active) | -49.5% (active) | -77.7% (active)
17 | COc1cc(-c2nc(SCCC(C)C)nc(Nc3ccc(F)cc3)c2C#N)cc(OC)c1OC | 84.3% | 90.4% | 63.2% | 17.8% | 21.4% |  | 75% | 28.3% | 46.1% | 79.6%
18 | CN(C)C(=O)c1cc2cnc(Nc3ccc(-c4csc5c(=S)cc(N6CCOCC6)oc45)cc3)nc2n1C1CCCC1 | 7.49% (active) | 15.8% | 18.4% | 6.1% (active) | 3.26% (active) | -5.69% (active) | 4.24% (active) | 5.94% (active) | 9.52% (active) | -33.9% (active)
19 | COc1cc(CNC(=O)CCCC/C=C/C(C)C)ccc1OCc1cn(-c2ccc([N+](=O)[O-])cc2)nn1 | 83.2% | 89.6% | 97.9% | 80.9% | 99.8% | 90.3% | 78.2% | 84.1% | 93.7% | 118%
20 | O=C1OCC2=C1C(c1cccc(C(F)(F)F)c1)c1cc3c(cc1N2CCO)OCCO3 (configuration not stated) | 28.5% | 52.3% | 51.3% | 23.5% | 7.21% (active) |  | 7.2% (active) | 16.3% | 25.5% | -17.7% (active)
21 | O=c1c(/C=C/c2ccco2)nnc2sc(Nc3ccc(Cl)cc3)nn12 | 96.2% | 85.4% | 83.8% | 89% | 101% | 89.2% | 90.8% | 101% | 103% | 114%
22 | COc1ccc(-c2nnc3n(C)c(=O)c4ccccc4n23)cc1O | 41.4% | 76.8% | 44.6% | 20.3% | 12% | 67.3% | 15.6% | 16.5% | 30.8% | 16.6%
23 | CCOC(=O)c1nnn(Cc2cc(=O)oc3c2ccc2ccccc23)c1C | 102% | 105% | 98% | 106% | 104% |  | 96.3% | 102% | 102% | 107%
24 | O=C(/C=C/c1ccccc1)c1cccs1 | 94.1% and 105% | 103% | 106% | 98.7% and 114% | 93.3% and 109% | 79.3% | 73.6% and 94.2% | 93.9% and 94.3% | 89.5% and 94.2% | 112% and 120%
